Assay results as given in PubChem BioAssay (NCATS).
Results filed as inconclusive are left out. Activity calls are given as the source filed them. Unless noted, calls follow the shape of the dose curve; as a rule, active = well fitted curve in the direction sought with a large enough effect; inconclusive = small, poorly fitted or top-dose-only effect, or another doubt; inactive = no such curve, though single readings can be large; an effect the other way counts as inactive or inconclusive. Where a SMILES comes first, the peptide text is derived from it. [ ]: non-standard residue; d: D form. The star is where a group is joined. Benzoyl(4-tBu) = CC(C)(C)c1ccc(C(=O)*)cc1; Lys(Et2) = CCN(CC)CCCC[C@H](N)C(=O)O

Columns and labels:
[1] = qHTS to identify inhibitors of the type 1 interferon - major histocompatibility complex class I in skeletal muscle: primary screen against the NCATS Mechanism Interrogation Plate v5.0 (MIPE) Libary (AID 1347411); also: nearly all actives have a fitted effect of over 65% in size; also: potency is read from the fitted curve at half-maximal effect;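 as to activity change, negative = inhibition: plate controls were vehicle for no effect and reference inhibitor for full effect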
Outline: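 Immortalized human myoblasts (C25cl48) with HiBit knocked into endogenous HLA-B*08:01 were stimulated with 4 ng/ml IFN-beta and given compounds in 11-point 1:3 titration from 46 uM. After 24 h at 37 C, lytic HiBiT luminescence was read.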

[2] = Primary qHTS for inhibitors of nuclear receptor binding SET domain protein 2 (NSD2) in an isogenic RCH-ACV NSD2 p.E1099K mutant (9B) (AID 1645876); also: nearly all actives have a fitted effect of over 70% in size; also: potency is read from the fitted curve at half-maximal effect; as to activity change, negative = viability loss: % is scaled to controls: 0 for no effect and ±100 for the full control effect
[3] = Primary qHTS for inhibitors of nuclear receptor binding SET domain protein 2 (NSD2) in an RCH-ACV wild type WT cells (2C) (AID 1645877); also: nearly all actives have a fitted effect of over 70% in size; also: potency is read from the fitted curve at half-maximal effect; as to activity change, negative = cell killing: % is scaled to controls: 0 for no effect and ±100 for the full control effect
[4] = target: Glutathione peroxidase 1 (Homo sapiens) (UniProt P07203); test: Primary qHTS Assay for Inhibitors of Recombinant Selenoprotein Glutathione Peroxidase 1 (GPX1) (AID 1845191); also: nearly all actives have a fitted effect of over 65% in size
Chain of Glutathione peroxidase 1 (Homo sapiens) (P07203 whole entry, looked up): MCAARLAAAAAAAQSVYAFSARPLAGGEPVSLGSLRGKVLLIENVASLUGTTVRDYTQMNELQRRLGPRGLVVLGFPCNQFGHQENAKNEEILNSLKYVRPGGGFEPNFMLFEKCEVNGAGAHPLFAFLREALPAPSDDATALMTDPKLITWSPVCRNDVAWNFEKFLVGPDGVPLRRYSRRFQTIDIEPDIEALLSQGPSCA
Outline: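 Recombinant GPX1 (10 nM final) was preincubated with compound for 30 min at room temperature, then reacted with 1 mM GSH, 0.5 mM CHP, 0.5 mM NADPH and 100 nM glutathione reductase; NADPH fluorescence (340/450 nm) was read at 0 and 15 min.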

[5] = target: Phospholipid hydroperoxide glutathione peroxidase GPX4 (Homo sapiens) (UniProt P36969); test: Primary qHTS Assay for Inhibitors of Recombinant Selenoprotein Glutathione Peroxidase 4 (GPX4) (AID 1845192); details: outcome: dose series up to 50 µM unless noted; also: nearly all actives have a fitted effect of over 65% in size; as to activity change, negative = inhibition: series mostly up to about 50 µM; % is scaled to controls: 0 for no effect and ±100 for the full control effect
Chain of Phospholipid hydroperoxide glutathione peroxidase GPX4 (Homo sapiens) (P36969 whole entry, looked up): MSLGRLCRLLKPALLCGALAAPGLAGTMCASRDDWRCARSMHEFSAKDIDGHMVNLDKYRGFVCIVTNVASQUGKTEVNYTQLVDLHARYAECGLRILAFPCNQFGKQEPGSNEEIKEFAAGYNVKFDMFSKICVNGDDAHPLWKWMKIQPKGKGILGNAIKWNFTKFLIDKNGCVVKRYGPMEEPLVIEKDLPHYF
Outline: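 GR-coupled readout: 100 nM GR, 1 mM GSH, 0.5 mM NADPH; NADPH fluorescence (ex 340/em 450 nm) read at t=0 and after 15 min RT. GPX4 200 nM, preincubated 30 min with compound; substrate 0.5 mM CHP.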

[6] = qHTS drug screen for cell cycle checkpoint inhibitors in PARPi-resistant BRCA-mutant ovarian cancer cell lines. (AID 1963452; calls by dose curve; also: potency is read from the fitted curve at half-maximal effect); details: PEO1/OlaR viability, CellTiter-Glo luminescence, 96 h; for Z-AUC: stronger effect = lower value
Outline: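 PEO1, PEO4 and PEO1/OlaR ovarian cancer cells, 600 per well, exposed 96 h at 37C to a dilution series. Viability read by CellTiter-Glo luminescence, normalized to DMSO and empty wells; activity summarized as Z-AUC.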

[7] = measured here: PEO1 parental Z-AUC

Row | SMILES | Potency [1] | Potency [2] | Potency [3] | Potency [4] | Potency [5] | Z-AUC [6] | Z-AUC [6, 7] | Z-AUC ([6]; measured here: PEO4 Z-AUC) | activity change, negative = inhibition [1] | activity change, negative = viability loss [2] | activity change, negative = cell killing [3] | outcome [4] | outcome [5] | Potency [6]
1 | O=C1CC[C@H](N2Cc3c(OCc4ccc(CN5CCOCC5)cc4)cccc3C2=O)C(=O)N1 | inactive | 16.6 nM (active) | 33.2 nM (active) | inactive | inactive | 1.34 (inactive) | 1.06 | 1.23 | – | – | – | – | – | –
2 | CONC(=O)Nc1ccc(-c2sc3c(c2CN(C)Cc2ccccc2)c(=O)n(-c2ccccc2)c(=O)n3Cc2c(F)cccc2F)cc1 | inactive | inactive | inactive | inactive | inactive | -0.608 (inactive) | -0.886 | -0.917 | – | – | – | – | – | –
3 | CN(C)CCNC(=O)COc1c2cccc1Cc1cccc(c1OCC(=O)NCCN(C)C)Cc1cccc(c1OCC(=O)NCCN(C)C)Cc1cccc(c1OCC(=O)NCCN(C)C)C2 | – | – | – | – | – | -0.309 (inactive) | -0.716 | -0.127 | -36% [at 8.44 µM] (inactive) | 4.69% [at 9.23 µM] (inactive) | 5.34% [at 9.23 µM] (inactive) | inactive [at 9.52 µM] | inactive [at 9.73 µM] | –
4 | CCS(=O)(=O)c1ccc2oc(-c3ccc4ccccc4c3)nc2c1 | inactive | inactive | inactive | inactive | inactive | -0.19 (inactive) | -0.286 | 0.217 | – | – | – | – | – | –
5 | CSC[C@H]1CN(Cc2c[nH]c3c(N)ncnc23)C[C@@H]1O | inactive | inactive | inactive | inactive | inactive | 1.09 (inactive) | 0.706 | 1.05 | – | – | – | – | – | –
6 | CC1(N)CCN(c2cnc(-c3cccc(Cl)c3Cl)c(N)n2)CC1 | inactive | inactive | inactive | inactive | inactive | -0.468 (inactive) | -0.626 | -0.55 | – | – | – | – | – | –
7 | O=C(Nc1nccs1)C(c1cc(F)ccc1O)N1Cc2ccccc2C1=O (stereo unspecified) | inactive | inactive | inactive | inactive | inactive | -0.378 (inactive) | -0.736 | -0.75 | – | – | – | – | – | –
8 | O=C(C[C@@H]1C/C=C\CCC(=O)O[C@H](c2ccccc2)CNC1=O)NCc1ccc(Cl)cc1 | inactive | inactive | inactive | inactive | inactive | -0.618 (inactive) | 0.123 | -0.716 | – | – | – | – | – | –
9 | CCNC(=O)Nc1ccc(Oc2ncnc(N)c2/C=N/OC)cc1Cl | inactive | 20900 nM (active) | 16600 nM (active) | inactive | inactive | 1.52 (inactive) | 1.52 | 1.49 | – | – | – | – | – | –
10 | CC(C)(C)c1[nH]cnc1/C=c1\[nH]c(=O)/c(=C/c2ccccc2)[nH]c1=O | inactive | 118 nM (active) | 118 nM (active) | inactive | inactive | – | -2.5 | -2.52 | – | – | – | – | – | 174 nM (active)
11 | COc1cc2c3c(n(CCCn4ccnc4)c(=O)c2cc1OC)-c1cc2c(cc1C3=O)OCO2 | inactive | 10.5 nM (active) | 13.2 nM (active) | inactive | inactive | – | -2.51 | -1.77 | – | – | – | – | – | 7.8 nM (active)
12 | CCN(CC)CCCC[C@H](NC(=O)[C@H](CC(C)C)NC(=O)[C@H](C)NC(=O)[C@H](Cc1ccccc1)NC(=O)c1ccc(C(C)(C)C)cc1)C(=O)N[C@@H](CO)C(=O)OC ({Benzoyl(4-tBu)}-FAL[Lys(Et2)]S-OMe) | inactive | inactive | inactive | inactive | inactive | -0.334 (inactive) | 0.227 | -0.0734 | – | – | – | – | – | –
13 | CN1CCCN(C(=O)c2cccc(-c3ccc(/C=C4/C(=O)Nc5ccc(Cl)cc54)o3)c2)CC1 | 8290 nM (active) | 186 nM (active) | 166 nM (active) | inactive | inactive | 0.657 (inactive) | -0.436 | -0.635 | – | – | – | – | – | –
14 | C[C@@H]1C(=O)OC2[C@H](O)[C@]34[C@H]5C[C@@H](C(C)(C)C)[C@]36[C@@H](OC(=O)[C@@H]6O)O[C@@]4(C(=O)O5)[C@]21O (stereo partly specified) | inactive | inactive | inactive | inactive | inactive | 1.19 (inactive) | 0.871 | 0.917 | – | – | – | – | – | –
15 | Nc1nc(OC(c2ccc(-c3cccc(F)c3)cc2)C(F)(F)F)cc(-c2ccc(C[C@@H](N)C(=O)O)cc2)n1 (stereo partly specified) | inactive | 18600 nM (active) | 20900 nM (active) | inactive | inactive | 1.03 (inactive) | 1.4 | 1.67 | – | – | – | – | – | –
16 | CC(C)(O)CNc1ncc(-c2ccnc(Nc3ccncc3)n2)c(CC2CC2)n1 | 16500 nM (active) | 4170 nM (active) | 3720 nM (active) | inactive | inactive | -0.109 (inactive) | -0.212 | 0.228 | – | – | – | – | – | –
17 | CC(C)(O)[C@H]1CC[C@@](C)([C@H]2[C@@H](O)C[C@@]3(C)[C@@H]4C[C@H](O[C@@H]5O[C@H](CO)[C@@H](O)[C@H](O)[C@H]5O)[C@H]5C(C)(C)[C@@H](O[C@@H]6OC[C@@H](O)[C@H](O)[C@H]6O)CC[C@@]56C[C@@]46CC[C@]23C)O1 | inactive | inactive | inactive | inactive | inactive | -0.0384 (inactive) | 1.82 | 1.68 | – | – | – | – | – | –
